Where “and” joins values, the source holds several entries; their conditions need not be identical. Identical values can stand only once. Inconclusive results are not listed. Some structures have more than one record in an assay (separate samples or runs), and their calls can disagree. Calls of active or inactive are those of the source. The calls were made as follows, unless noted: active = hit-call score of the fitted dose curve at least 0.9, where 1 is the maximum; inactive = score below 0.9.
What was measured:
[1] = target: Estrogen receptor (Homo sapiens) (UniProt P03372); assay: ATG_ERa_TRANS: Attagene TRANS-FACTORIAL HepG2 Assay for human Estrogen Receptor alpha (ERa) (AID 2282970; active = hit-call score of the fitted dose curve at least 0.9, where 1 is the maximum); details: HepG2 Attagene TRANS ERa GAL4 reporter, mRNA
Estrogen receptor (Homo sapiens), sequence (P03372 whole entry, looked up, the tested form may be a part): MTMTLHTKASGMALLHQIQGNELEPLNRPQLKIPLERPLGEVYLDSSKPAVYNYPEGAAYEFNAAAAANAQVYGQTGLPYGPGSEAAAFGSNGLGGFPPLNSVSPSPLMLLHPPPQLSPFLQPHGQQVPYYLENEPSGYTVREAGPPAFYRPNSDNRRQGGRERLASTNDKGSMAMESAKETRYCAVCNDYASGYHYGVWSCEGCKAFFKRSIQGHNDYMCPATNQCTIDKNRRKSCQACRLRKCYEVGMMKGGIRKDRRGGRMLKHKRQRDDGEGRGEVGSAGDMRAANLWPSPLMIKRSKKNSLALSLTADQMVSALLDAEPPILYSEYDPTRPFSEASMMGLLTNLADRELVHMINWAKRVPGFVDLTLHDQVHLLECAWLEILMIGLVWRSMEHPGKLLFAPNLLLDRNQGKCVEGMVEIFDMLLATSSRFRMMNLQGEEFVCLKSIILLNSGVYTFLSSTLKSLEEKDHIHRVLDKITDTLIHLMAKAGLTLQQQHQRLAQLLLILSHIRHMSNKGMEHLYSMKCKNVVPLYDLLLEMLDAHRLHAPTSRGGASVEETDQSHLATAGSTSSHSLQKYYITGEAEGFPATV
In short: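 Signal derives from fluorescence of labelled reporter PCR fragments separated by capillary electrophoresis. HepG2 cells transiently carrying multiple GAL4-UAS reporter units were treated 24 hours, and induction above DMSO baseline was fitted as activity.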

[2] = target: Retinoic acid receptor alpha (Homo sapiens) (UniProt P10276); assay: ATG_DR5_RAR_CIS: Attagene CIS-FACTORIAL HepG2 Assay for human Retinoic Acid Receptor Alpha (RARE), DR5 submotif (AID 2282934); details: HepG2 Attagene cis-factorial RARE DR5 reporter, mRNA; actives raise or lower the signal
Retinoic acid receptor alpha (Homo sapiens), sequence (P10276 whole entry, looked up): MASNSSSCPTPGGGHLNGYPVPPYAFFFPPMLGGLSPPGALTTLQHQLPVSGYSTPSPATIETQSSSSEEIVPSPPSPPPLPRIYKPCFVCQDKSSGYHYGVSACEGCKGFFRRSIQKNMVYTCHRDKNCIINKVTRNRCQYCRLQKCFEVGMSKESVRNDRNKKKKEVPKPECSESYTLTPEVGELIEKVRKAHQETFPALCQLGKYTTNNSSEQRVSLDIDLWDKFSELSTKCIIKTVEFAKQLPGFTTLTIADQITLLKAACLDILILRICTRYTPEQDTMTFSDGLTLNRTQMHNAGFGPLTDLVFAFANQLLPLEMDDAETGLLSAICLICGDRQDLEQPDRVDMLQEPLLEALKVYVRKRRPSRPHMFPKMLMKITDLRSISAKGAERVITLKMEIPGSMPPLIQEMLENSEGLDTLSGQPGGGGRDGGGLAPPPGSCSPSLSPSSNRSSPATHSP
In short: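 Transfected HepG2 reporter cells are exposed to chemicals for 24 h. Then RNA is extracted and the DR5 element reporter transcript is measured by RT-PCR and capillary electrophoresis, with bidirectional curve fitting relative to DMSO.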

[3] = read-out: Vascular endothelial growth factor receptor 2 (Homo sapiens) (UniProt P35968); assay: BSK_4H_VEGFRII: BioMAP Diversity Plus: 4H Assay for Vascular endothelial growth factor receptor 2 (VEGFR2) Biomarker Activity (AID 2283031); details: primary human endothelial cells (HUVEC); actives raise or lower the signal;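 as to AC50: cell-surface VEGFR2 protein level quantified by ELISA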
In short: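 In this multiplexed HUVEC system, biomarker ELISA was performed after 24 h chemical exposure. Parallel SRB staining (TCA fixation, 560 nm) tracked cytotoxicity; DMSO served as baseline.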

[4] = read-out: Human Leukocyte Antigen - DR isotype (HLADR), HLA-DRA (gene 3122); assay: BSK_BE3C_HLADR: BioMAP Diversity Plus: BE3C Assay for Human Leukocyte Antigen - DR isotype (HLADR) Biomarker Activity (AID 2283032); details: primary human bronchial epithelial cells; actives raise or lower the signal
In short: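 BioMAP BE3C format: human bronchial epithelium, 24 h compound treatment, ELISA detection of HLA-DR, with bidirectional analysis relative to DMSO.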

[5] = read-out: TIMP metallopeptidase inhibitor 2 (TIMP2), TIMP2 (gene 7077); assay: BSK_KF3CT_TIMP2: BioMAP Diversity Plus: KF3CT Assay for TIMP metallopeptidase inhibitor 2 (TIMP2) Biomarker Activity (AID 2283071); details: primary human keratinocytes with fibroblasts; actives raise or lower the signal
In short: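 Measurements come from ELISA detection of TIMP-2 at 24 hours in a dosed human keratinocyte and foreskin fibroblast co-culture. DMSO serves as negative control and baseline.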

[6] = read-out: C-C motif chemokine 2 (Homo sapiens) (UniProt P13500); assay: BSK_KF3CT_MCP1: BioMAP Diversity Plus: KF3CT Assay for Monocyte Chemoattractant Protein 1 (MCP1/CCL2) Biomarker Activity (AID 2283073); details: primary human keratinocytes with fibroblasts; actives raise or lower the signal
In short: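 Biomarker MCP-1 is measured by ELISA in primary human keratinocytes co-cultured with foreskin fibroblasts, 24 h after chemical treatment; DMSO serves as the negative control and activity baseline.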

[7] = read-out: urokinase plasminogen activator (uPA), PLAU (gene 5328); assay: BSK_KF3CT_uPA: BioMAP Diversity Plus: KF3CT Assay for urokinase plasminogen activator (uPA) Biomarker Activity (AID 2283075); details: primary human keratinocytes with fibroblasts; actives raise or lower the signal
In short: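 Values derive from bidirectional fitting against DMSO controls. Keratinocyte/foreskin fibroblast co-cultures received chemical; 24 h later uPA was detected by ELISA, with SRB total-protein staining in parallel wells for overt cytotoxicity.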

[8] = read-out: CD40, CD40 (gene 958); assay: BSK_LPS_CD40: BioMAP Diversity Plus: LPS Assay for CD40 Biomarker Activity (AID 2283076); details: primary human HUVEC with PBMC; actives raise or lower the signal
In short: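 Using a multiplexed primary human co-culture (umbilical vein endothelium plus PBMC), CD40 was read by ELISA 24 h after dosing, with cytotoxicity tracked by sulforhodamine B staining of parallel cultures and activity fitted bidirectionally versus DMSO.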

[9] = read-out: E-selectin (Homo sapiens) (UniProt P16581); assay: BSK_LPS_Eselectin: BioMAP Diversity Plus: LPS Assay for Eselectin Biomarker Activity (AID 2283077); details: primary human HUVEC with PBMC; actives raise or lower the signal
In short: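 Dose chemical onto LPS-driven HUVEC/PBMC co-culture; after 24 h, run ELISA for E-selectin; fit up- and down-going responses relative to DMSO control.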

[10] = read-out: Interleukin-8 (IL8), CXCL8 (gene 3576); assay: BSK_LPS_IL8: BioMAP Diversity Plus: LPS Assay for Interleukin-8 (IL8) Biomarker Activity (AID 2283078); details: primary human HUVEC with PBMC; actives raise or lower the signal
In short: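 In this LPS system, chemical-treated human umbilical vein endothelium/PBMC co-cultures were harvested at 24 h for IL-8 ELISA.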

[11] = BSK_LPS_SRB: Viability Assessment in the BioMAP Diversity Plus: LPS Assay (AID 2283079); details: primary human HUVEC with PBMC;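 also: total protein by sulforhodamine B absorbance as a cytotoxicity measure; measured one day after compound addition; fitted in both directions against DMSO so loss or gain of signal counts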
In short: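 Cytotoxicity endpoint in human endothelial–PBMC co-culture: 24 h exposure, then SRB (0.1%) staining, 560 nm read.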

[12] = read-out: Monocyte Chemoattractant Protein-1 (MCP1), CCL2 (gene 6347); assay: BSK_LPS_MCP1: BioMAP Diversity Plus: LPS Assay for Monocyte Chemoattractant Protein-1 (MCP1) Biomarker Activity (AID 2283081); details: primary human HUVEC with PBMC; actives raise or lower the signal;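 as to AC50: co-culture stimulated with LPS; secreted MCP-1 protein quantified by ELISA in culture supernatant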
In short: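 Values derive from bidirectional fitting against DMSO of ELISA-measured MCP-1 in a human primary endothelial and mononuclear cell co-culture, 24 h after chemical addition under LPS activation.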

[13] = read-out: Macrophage colony-stimulating factor (MCSF), CSF1 (gene 1435); assay: BSK_LPS_MCSF: BioMAP Diversity Plus: LPS Assay for Macrophage colony-stimulating factor (MCSF) Biomarker Activity (AID 2283083); details: primary human HUVEC with PBMC; actives raise or lower the signal
In short: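 Bidirectional fit versus DMSO of ELISA-measured M-CSF in co-cultured human umbilical vein endothelial cells and PBMC, sampled 24 h after dosing.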

[14] = read-out: Tissue Factor, F3 (gene 2152); assay: BSK_LPS_TissueFactor: BioMAP Diversity Plus: LPS Assay for Tissue Factor Biomarker Activity (AID 2283084); details: primary human HUVEC with PBMC; actives raise or lower the signal
In short: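 Read-out: CD142 ELISA, 24 h. System: LPS-driven human endothelial/PBMC co-culture. Analysis: up- or down-signal fitted against DMSO.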

[15] = read-out: Vascular cell adhesion molecule 1 (VCAM1), VCAM1 (gene 7412); assay: BSK_LPS_VCAM1: BioMAP Diversity Plus: LPS Assay for Vascular cell adhesion molecule 1 (VCAM1) Biomarker Activity (AID 2283086); details: primary human HUVEC with PBMC; actives raise or lower the signal
In short: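 Measured by ELISA: VCAM-1 in LPS-activated HUVEC/PBMC co-cultures 24 h after treatment. Values reflect bidirectional fitting with DMSO as baseline.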

[16] = read-out: CD38, CD38 (gene 952); assay: BSK_SAg_CD38: BioMAP Diversity Plus: SAg Assay for CD38 Biomarker Activity (AID 2283087); details: primary human HUVEC with PBMC; actives raise or lower the signal
In short: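 Measures CD38 on a human endothelial/PBMC co-culture driven by SEB and TSST-1, 24 h after compound exposure, using ELISA with fluorescence detection; DMSO defines baseline for bidirectional curve fitting.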

[17] = read-out: CD69, CD69 (gene 969); assay: BSK_SAg_CD69: BioMAP Diversity Plus: SAg Assay for CD69 Biomarker Activity (AID 2283089); details: primary human HUVEC with PBMC; actives raise or lower the signal;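 as to AC50: cell surface CD69 protein quantified by ELISA with fluorescence detection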
In short: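 Values derive from bidirectional fitting relative to DMSO vehicle. Cells: umbilical vein endothelium plus peripheral blood mononuclear cells, treated 24 h before fluorescent ELISA for CD69.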

[18] = read-out: Monocyte Chemoattractant Protein-1 (MCP1), CCL2 (gene 6347); assay: BSK_SAg_MCP1: BioMAP Diversity Plus: SAg Assay for Monocyte Chemoattractant Protein-1 (MCP1) Biomarker Activity (AID 2283090); details: primary human HUVEC with PBMC; actives raise or lower the signal
In short: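 Values derive from bidirectional fitting of ELISA-measured MCP1 against DMSO controls. Readings were taken 24 h after dosing human vascular endothelial cells co-cultured with peripheral blood mononuclear cells under superantigen stimulation.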

[19] = read-out: E-selectin (Homo sapiens) (UniProt P16581); assay: BSK_SAg_Eselectin: BioMAP Diversity Plus: SAg Assay for Eselectin Biomarker Activity (AID 2283091); details: primary human HUVEC with PBMC; actives raise or lower the signal
In short: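 Endpoint values derive from bidirectional fitting relative to DMSO, using ELISA-measured E-selectin in a human vascular co-culture (umbilical vein endothelium plus PBMC) sampled 24 h after dosing.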

[20] = read-out: Interleukin-8 (IL8), CXCL8 (gene 3576); assay: BSK_SAg_IL8: BioMAP Diversity Plus: SAg Assay for Interleukin-8 (IL8) Biomarker Activity (AID 2283094); details: primary human HUVEC with PBMC; actives raise or lower the signal
In short: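 Primary human endothelial cells with PBMC, exposed 24 h; IL-8 determined by ELISA, analysed bidirectionally relative to DMSO.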

Measured: AC50

E-selectin (Homo sapiens), sequence (P16581 whole entry, looked up): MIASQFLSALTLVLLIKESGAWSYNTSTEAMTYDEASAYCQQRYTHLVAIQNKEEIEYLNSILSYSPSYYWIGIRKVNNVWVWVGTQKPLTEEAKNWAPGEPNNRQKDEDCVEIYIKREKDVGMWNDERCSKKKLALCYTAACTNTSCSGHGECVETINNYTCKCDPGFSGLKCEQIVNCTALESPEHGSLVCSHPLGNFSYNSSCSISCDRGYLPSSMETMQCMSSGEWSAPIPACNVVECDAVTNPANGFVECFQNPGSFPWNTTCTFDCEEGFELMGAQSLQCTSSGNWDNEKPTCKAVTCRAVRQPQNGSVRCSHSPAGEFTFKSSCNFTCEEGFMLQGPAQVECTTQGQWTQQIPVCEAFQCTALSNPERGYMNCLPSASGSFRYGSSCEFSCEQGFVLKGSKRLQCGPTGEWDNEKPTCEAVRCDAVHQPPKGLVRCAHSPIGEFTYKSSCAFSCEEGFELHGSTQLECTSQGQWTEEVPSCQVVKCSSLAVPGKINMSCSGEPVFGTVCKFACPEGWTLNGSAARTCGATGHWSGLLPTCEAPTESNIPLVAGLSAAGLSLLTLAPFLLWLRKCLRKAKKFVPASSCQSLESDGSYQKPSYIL

c1ccc(P(c2ccccc2)c2ccccc2)cc1
active: [1] 15.2 µM

Cc1ncc(C[n+]2csc(CCO)c2C)c(N)n1
inactive: [2]

Nc1ccc(-c2ccc(N)c(N)c2)cc1N
active: [5] 20 µM | [15] 20 µM | [17] 12.7 µM | [19] 11.7 µM
not listed: [1] | [2]
inactive: all other assays above

CC(C)(C)C(O)C(Oc1ccc(-c2ccccc2)cc1)n1cncn1 (stereo not drawn)
active: [3] 34.7 µM | [5] 20 µM
not listed: [2]
inactive: all other assays above

O=C(O)CCCc1ccc(N(CCCl)CCCl)cc1
inactive: [1] | [3] | [6] | [7] | [9] | [10]
active: [4] 22 µM and 29.6 µM | [5] 30.6 µM and 32.6 µM | [6] 30 µM | [8] 20 µM | [9] 20 µM | [10] 25.4 µM | [11] 20 µM | [12] 20 µM | [13] 17.7 µM and 20 µM | [14] 20 µM and 12.5 µM | [15] 20 µM and 28.3 µM | [16] 26.6 µM and 12.3 µM | [17] 23.7 µM and 20 µM | [18] 20 µM and 27.2 µM | [19] 31 µM and 20 µM | [20] 20 µM and 10.2 µM

SCc1ccco1
active: [1] 54.1 µM

Oc1ccc(Cl)cc1
inactive: [2]

Oc1ccc(C2(c3ccc(O)cc3)c3ccccc3-c3ccccc32)cc1
inactive: [1]
active: [3] 33.9 µM and 35.7 µM | [4] 150 nM | [5] 5.37 µM and 5.43 µM | [6] 5.75 µM and 6.7 µM | [7] 8.33 µM and 9.87 µM | [8] 12.1 µM and 10.1 µM | [9] 31.6 µM and 33.9 µM | [10] 28.9 µM and 28.2 µM | [11] 13.7 µM and 14.4 µM | [12] 16.5 µM and 14.2 µM | [13] 33.9 µM and 33.6 µM | [14] 32 µM and 29.5 µM | [15] 15.9 µM and 22 µM | [16] 8.99 µM and 9.75 µM | [17] 10.6 µM and 9.45 µM | [18] 11.8 µM and 11.2 µM | [19] 10.2 µM and 7.86 µM | [20] 8.55 µM and 9.2 µM

CCC(C)c1cc([N+](=O)[O-])cc([N+](=O)[O-])c1OC(=O)C=C(C)C (stereo not drawn)
inactive: [20]
active: [3] 8.71 µM | [4] 11800 nM | [5] 21.1 µM | [6] 36.7 µM | [7] 30.3 µM | [8] 7.46 µM | [9] 13.3 µM | [10] 20 µM | [11] 13.3 µM | [12] 13.4 µM | [13] 13 µM | [14] 33.5 µM | [15] 20 µM | [16] 10.3 µM | [17] 8.09 µM | [18] 12.6 µM | [19] 8.28 µM

O=[N+]([O-])c1cc(C(F)(F)F)c(Cl)c([N+](=O)[O-])c1Cl
active: [1] 14.6 µM

CCCC=NO
inactive: [1]

O=C=Nc1ccccc1
inactive: [2]

Cc1ccc(N(SC(F)(Cl)Cl)S(=O)(=O)N(C)C)cc1
inactive: [2]

CSc1nc(N=[N+]=[N-])nc(NC(C)C)n1
inactive: [1]

N#Cc1cc(I)c(O)c(I)c1
inactive: [2]

C=CC(=O)OC
inactive: [2]

Cc1ccc(OP(=O)(Oc2ccc(C)cc2)Oc2ccc(C)cc2)cc1 (tested in a mixture with another compound)
active: [5] 5.39 µM | [8] 7.66 µM | [10] 11.8 µM | [11] 20 µM | [13] 16.1 µM | [16] 20 µM | [17] 9.8 µM | [18] 20 µM | [19] 20 µM | [20] 10.6 µM
inactive: [3] | [4] | [6] | [7] | [9] | [12] | [14] | [15]

BrCBr
inactive: [1]

N#CCCCCC#N
not listed: [1] | [2]
inactive: all other assays above

CN(C)N
inactive: [2]

COc1ncc(F)c2nc(S(=O)(=O)Nc3c(F)cccc3F)nn12
inactive: [1]

CC(C)(O)C#N
inactive: [2]

CCOP(O)OCC
inactive: [2]
